We go through 40 compounds from PubChem BioAssay (NCI).

Each structure is given as a SMILES string. About 83,000 compounds went through this panel and 20% of them were active in at least one assay; those are over-represented in the sample as a whole.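 Note: values are percent growth. 100 is the growth of untreated cells, values between 100 and 0 indicate rising inhibition; between -100 and 0 indicates cell death.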 Activity calls are given as the source filed them.

This assay relates to OVCAR-3 ovarian. Briefly: NCI-60 one-dose screen, 48 h (100 = growth as untreated, 0 = no growth, -100 = all killed). The conditions noted are these: 10 µM unless noted. Here is the method:
Growth inhibition of the OVCAR-3 human tumor cell line is measured as a screen for anti-cancer activity. Cells are grown in 96 well plates and exposed to the test compound for 48 hours. Compounds are tested at a single concentration, which is 10^-5 M for most compounds. The reported endpoint is percent growth (GI% or GIPRCNT), where numbers from 0 - 100% represent growth inhibition, and numbers from -100% - 0 represent cell death. For example, a value of 40 represents 60% growth inhibition. A value of 0 means no net growth occurred over the course of the experiment. A value of -40 indicates 40% of cells at the beginning of the experiment died by the end of the experiment. A value of -100 means all cells are dead at the end of the experiment.
NCI-60 Human Tumor Cell Lines Screen was performed using the standard one-dose NCI protocol, which is described in more detail at https://dtp.cancer.gov/discovery_development/nci-60/default.htm.
Compounds with GIPRCNT values below 10 were considered active. Activity score was based on GIPRCNT using the following formula: […]
Score is 0 for GIPRCNT values of 100 or above, 50 for GIPRCNT values of 0, and 100 for GIPRCNT values of -100.
Take `N#Cc1c(N)nc2c(C#N)c(NC(=O)c3ccccc3)nn2c1-c1ccccc1`: the growth is 89.5% (inactive). To `CC(C)CC(NC(=O)CN(Cc1ccccc1)S(C)(=O)=O)C(=O)O` (stereo not given) belongs 96.6% (inactive); to `CCc1ccccc1NC(=O)/C(C#N)=C/c1ccc(OC)cc1`, 92.6% (inactive); to `O=C(NCCCNc1cc(-c2cn(-c3ccccc3)nc2-c2cccc(O)c2)ccn1)c1ccc(F)cc1`, 38.4% (inactive). On to `O=C(c1ccc(Nc2nccc(NCCCCNc3ccnc4cc(Cl)ccc34)n2)cc1)N1CCCCC1`, for which the growth was 36.6% (inactive).

As to `CCCCCCCCn1ccc2cc(NC(=O)Cn3cc(CN4CCCC4)nn3)ccc21`, the growth was 51.9% (inactive). Take `Cc1cccc(NC(=O)N/C(N)=N/c2nc(C)c(C)s2)c1`: the growth is 39.8% (inactive). `COc1ccc(-c2nc3c(N)c(CO)c(C)nc3o2)cc1`: the growth was 103% (inactive). Turning to `COc1cc2nc(Cl)nc(Nc3ccc(S(=O)(=O)Nc4nccs4)cc3)c2cc1OC`, the growth was 116% (inactive). On to `O=c1c2cc(F)ccc2sc2c(Nc3cccnc3)nc3ccccc3c12`, for which the growth was 108% (inactive). Regarding `CC(C)(C)OC(=O)Nc1ccc2c(c1)C(NC(=O)Nc1cccc(C#N)c1)CC(C)(C)O2` (stereo not given), the growth is 48% (inactive). With `N=C(N)c1ccc(-c2ccc(-c3cncc4ccccc34)s2)s1` the figure was -85.5% (active); with `Cc1c(Cl)cc(-n2c(=O)c3ccccc3c3ccccc3c2=O)cc1Cl`, 127% (inactive); with `CC(C)C(=O)Nc1n[nH]c2cc(-c3cccc(NS(=O)(=O)C4CC4)c3)ccc12`, 57.8% (inactive). On to `Cc1cc(C(=O)c2ccccc2)c(C)c2c1[nH]c1ccc(Cl)cc12`, for which the growth was -51% (active). Turning to `Cc1nc2ccccc2n1CC1NC(=O)NC1=O` (stereo not given), the growth was 105% (inactive). As for `COc1cc(/C=N/n2c(CN3CCOCC3)nc3ccccc3c2=O)cc(OC)c1OC`, the growth is 106% (inactive). With `Cc1ccc(/C=C/c2c(C(=O)/C=C/c3ccc(C(F)(F)F)cc3)c(C)nc3ccccc23)cc1` the figure was -86.3% (active); with `Cc1ccc(Nc2ccc(Nc3ccc(C)cc3)c3c2C(=O)c2cccc(O)c2C3=O)cc1`, 121% (inactive). On to `COC(=O)c1c2c(c(C)[n+]([O-])c1C)C(=O)C(NCc1ccc(F)cc1)=CC2=O`, for which the growth was -21% (active).

In the case of `COc1cc(C2NC(=O)c3ccccc3N2)ccc1OCCCCCOc1c(OC)cc(C2=NOC(c3cc(OC)c(OC)c(OC)c3)C2)cc1OC` (stereo not given), the growth is 78.6% (inactive). For `Cc1ccc2nc(NC(=O)CSc3nc(-c4ccccc4)c(C#N)c(=O)n3Cc3ccccc3)sc2c1`, the growth is 58.5% (inactive).

Regarding `NCCCNc1nc2ccccc2c2c(=O)c3cccc(Cl)c3sc12`, the growth is -51.5% (active). As for `Fc1cnc(NC2CC2)nc1-c1cnc2ccc(N3CCOCC3)cn12`, the growth was 4.44% (active). With `CCOP(=O)(OCC)C1CP(=O)(c2ccccc2)CC(C)=C1Cl` (stereo not given) the figure was 104% (inactive); with `Cc1cc(NCc2cc(Nc3ccnc4cc(Cl)ccc34)ccc2F)nc(N2CCCC2)n1`, -73.6% (active). With `O=C(Nc1ccc(Cl)cc1)Nc1ccc(Cl)c(C(F)(F)F)c1` the figure was 4.12% (active); with `COc1ccc(C2C(c3nn[nH]n3)=C(N)Oc3c2ccc2ccccc32)cc1` (stereo not given), 64.7% (inactive); with `O=C(c1ccccc1)c1c(/C=C/c2ccc(Cl)cc2)nc2ccccc2c1/C=C/c1cccs1`, 95.4% (inactive). In the case of `N#Cc1c(-c2ccccc2)cc(-c2ccc(Nc3nc(Nc4ccc(F)cc4)nc(Nc4ccc(F)cc4)n3)cc2)nc1N`, the growth is 89.5% (inactive). For the compound `Cc1cccc(-c2nc(N(C)c3ccc4ncsc4c3)c3ccccc3n2)n1`, the growth was 62.6% (inactive).

As to `CC1=NOC(=O)/C1=C\c1ccc(O)cc1`, the growth was 103% (inactive). For `O=C(O)c1ccc2c(c1)CCC2`, the growth is 119% (inactive). On to `N#C/C(=C\c1ccc(-c2ccccc2F)o1)c1nc(-c2ccco2)cs1`, for which the growth is 89.6% (inactive). In the case of `COC(=O)[C@]12CC[C@@H](C)[C@H](C)[C@@H]1C1=CC[C@@H]3[C@@]4(C)C(C=O)=C[C@@](C)(COC(C)=O)C4=CC[C@@]3(C)[C@]1(C)CC2`, the growth is -67.3% (active).

For the compound `COc1ccc(-c2csc(C3=C(O)CN(CCCN4CCCC4=O)C3=N)n2)cc1OC`, the growth is 99.4% (inactive).

On to `O=C(/C=C/c1c(Cl)nc2sccn12)c1nccs1`, for which the growth was 90.9% (inactive).

Take `O=c1c2cc(F)ccc2sc2c(NCCCN3CCCC3)nc3ccccc3c12`: the growth was 29.3% (inactive). For the compound `CCN(CC)S(=O)(=O)c1cccc(-c2ccc3c(NC(=O)C4CC4)n[nH]c3c2)c1`, the growth was 17.3% [6.25 µM] (inactive). Consider `CCn1c(C)nc2cc(C(N)=O)ccc21`, for which the growth is 105% (inactive).
